# Test results as given in publication PMC5540273 (PLoS ONE, 2017).
# pKd: −log10 of the molar value.
# Legend:
# HASPIN = tested on: T1, HASPIN
# T1 construct: gene GSG2
# GRK2 = tested on: T2, GRK2
# T2 construct: gene ADRBK1
# GRK3 = tested on: T3, GRK3
# T3 construct: gene ADRBK2
# 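Further: kd values determined as follow-up on hits from a single-replicate KINOMEscan panel screen.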
smiles,measurement,setting,value
Cl.Cl.c1ccc(-c2cc3ccncc3cc2OC2CCNCC2)cc1 [GSK1122999],pKd,HASPIN,7.05
FC(F)(F)c1ccc(-c2nn3ncccc3c2-c2ccnc(Nc3cccc(C(F)(F)F)c3)n2)cc1 [GW828205],pKd,FGFR2,< 5.00
O=C(Nc1n[nH]c2nc(-c3ccco3)c(Br)cc12)c1ccc(CN2CCCC2)cc1.O=C(O)[C@H](O)[C@@H](O)C(=O)O [SB-742352],pKd,FLT3,7.35
Nc1nc(-c2cccnc2)c(-c2ccnc3ccccc23)s1 [GW684083],pKd,HASPIN,6.19
COC(=O)c1c(-c2ccccc2)c2cc(Cl)ccc2c(=O)n1Cc1ccc(S(C)(=O)=O)cc1,pKd,GAK,< 5.00
CNc1nccc(-c2c(-c3ccc(F)cc3)ncn2C2CCN(C)CC2)n1 [SB-222903],pKd,GRK2,< 5.00
Cl.O=S(=O)(c1cccc(F)c1)c1ccc(Nc2ncnc3cc(Br)sc23)cc1Cl [GSK306886],pKd,FLT4,< 5.00
CCC(CC)(CC)n1cnc2c(N)ncnc21 [SKF-97620],pKd,FGFR2,< 5.00
Cc1ccc(NC(=O)c2cccc(C#N)c2)cc1-c1ccc(C(=O)Nc2ccncc2)cc1 [GSK1398463],pKd,FRK,6.72
CCc1nc(-c2cccc(N(C)S(=O)(=O)c3ccccc3)c2)c(-c2ccnc(Nc3ccc(N4CCN(C(C)=O)CC4)nc3)n2)s1 [GSK1645895],pKd,GAK,6.60
COc1ccc(NC(=O)Nc2ccc(C)c(-c3ccc(C(=O)Nc4ccncc4)cc3)c2)cc1 [GSK1398475],pKd,FLT3,5.66
COc1ccc(NC(=O)c2ccc(-c3cc(-c4nnc(C)o4)ccc3C)cc2)cc1 [GW595885],pKd,GRK3,< 5.00
Cn1cc(-c2ccc3c(c2)CCN3C(=O)Cc2cccc(C(F)(F)F)c2)c2c(N)ncnc21 [GSK2606414],pKd,GRK4,< 5.00
Nc1n[nH]c2nnc(-c3ccccc3)cc12 [SB-517389],pKd,HIPK3,6.54
